Results as given in the supplement of paper PMC11732987, “Enantioselective OTUD7B fragment discovery through chemoproteomics screening and high-throughput optimisation” (Communications Chemistry, 2025).

Key:
Experiment in all cases: log2 ratio of Biotin-Ahx-Ub-VS probe labelling (fragment/DMSO); higher = less target engagement (more negative = stronger competition), active = hit call of the paper (q ≤ 0.05, log2 ratio ≤ -1)
Details in all cases: compound concentration: 200 uM; treatment time: 3 h
USP42 = target: T1, USP42 (UniProt Q9H9J4)
T1 sequence (whole entry): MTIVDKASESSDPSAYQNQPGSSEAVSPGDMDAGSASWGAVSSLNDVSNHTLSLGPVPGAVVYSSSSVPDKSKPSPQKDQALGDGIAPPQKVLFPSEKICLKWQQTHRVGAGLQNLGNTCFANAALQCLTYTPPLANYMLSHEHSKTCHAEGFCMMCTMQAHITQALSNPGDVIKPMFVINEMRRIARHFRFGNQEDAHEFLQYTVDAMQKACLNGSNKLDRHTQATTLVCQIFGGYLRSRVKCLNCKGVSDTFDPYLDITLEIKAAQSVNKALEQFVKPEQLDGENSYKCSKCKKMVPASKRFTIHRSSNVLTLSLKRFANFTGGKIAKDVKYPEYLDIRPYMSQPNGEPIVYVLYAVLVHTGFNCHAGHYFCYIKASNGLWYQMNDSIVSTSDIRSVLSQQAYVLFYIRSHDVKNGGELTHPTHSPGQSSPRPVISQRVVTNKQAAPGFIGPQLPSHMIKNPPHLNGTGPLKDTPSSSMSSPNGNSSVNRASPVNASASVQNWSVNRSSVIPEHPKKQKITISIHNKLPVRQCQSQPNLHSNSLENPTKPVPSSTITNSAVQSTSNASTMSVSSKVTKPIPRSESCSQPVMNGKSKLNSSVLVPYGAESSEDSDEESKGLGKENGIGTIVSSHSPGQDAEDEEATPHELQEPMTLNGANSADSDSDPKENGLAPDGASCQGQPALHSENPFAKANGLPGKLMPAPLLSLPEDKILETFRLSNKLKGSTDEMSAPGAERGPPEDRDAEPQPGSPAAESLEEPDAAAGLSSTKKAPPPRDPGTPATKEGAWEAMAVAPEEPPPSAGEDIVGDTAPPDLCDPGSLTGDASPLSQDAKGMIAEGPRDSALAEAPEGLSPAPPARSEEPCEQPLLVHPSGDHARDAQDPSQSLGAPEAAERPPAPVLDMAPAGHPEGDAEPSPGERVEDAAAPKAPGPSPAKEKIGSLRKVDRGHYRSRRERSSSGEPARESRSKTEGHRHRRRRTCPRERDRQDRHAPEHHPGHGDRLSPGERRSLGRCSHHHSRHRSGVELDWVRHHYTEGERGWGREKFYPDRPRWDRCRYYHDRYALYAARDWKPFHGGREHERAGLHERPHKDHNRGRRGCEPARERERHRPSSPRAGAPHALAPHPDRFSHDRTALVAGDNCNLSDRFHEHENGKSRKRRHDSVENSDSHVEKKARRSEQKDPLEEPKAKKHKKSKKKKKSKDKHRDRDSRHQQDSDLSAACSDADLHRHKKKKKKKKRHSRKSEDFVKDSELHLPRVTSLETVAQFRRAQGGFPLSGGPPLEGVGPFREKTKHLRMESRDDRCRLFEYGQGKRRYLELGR
Method in brief: (§1)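 HEK293T lysate (495 µg per sample, in Tris/CHAPS/IGEPAL buffer with protease inhibitors) was exposed in triplicate for 3 h to fragment at 200 µM or to vehicle, then to Biotin-Ahx-Ub-VS at 0.5 µM final for 1 h. Labelled DUBs were enriched on NeutrAvidin, digested with LysC and trypsin, and analysed by diaPASEF LC-MS/MS. Spectronaut label-free quantities were normalised to the global median, and values are average log2 ratios of fragment over vehicle from an unpaired t-test. Only proteins with ≥2 unique peptides were used.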

USP46 = USP46 (UniProt P62068)
Method in brief: as §1

USP47 = target: T2, USP47 (UniProt Q96K76)
T2 sequence (whole entry): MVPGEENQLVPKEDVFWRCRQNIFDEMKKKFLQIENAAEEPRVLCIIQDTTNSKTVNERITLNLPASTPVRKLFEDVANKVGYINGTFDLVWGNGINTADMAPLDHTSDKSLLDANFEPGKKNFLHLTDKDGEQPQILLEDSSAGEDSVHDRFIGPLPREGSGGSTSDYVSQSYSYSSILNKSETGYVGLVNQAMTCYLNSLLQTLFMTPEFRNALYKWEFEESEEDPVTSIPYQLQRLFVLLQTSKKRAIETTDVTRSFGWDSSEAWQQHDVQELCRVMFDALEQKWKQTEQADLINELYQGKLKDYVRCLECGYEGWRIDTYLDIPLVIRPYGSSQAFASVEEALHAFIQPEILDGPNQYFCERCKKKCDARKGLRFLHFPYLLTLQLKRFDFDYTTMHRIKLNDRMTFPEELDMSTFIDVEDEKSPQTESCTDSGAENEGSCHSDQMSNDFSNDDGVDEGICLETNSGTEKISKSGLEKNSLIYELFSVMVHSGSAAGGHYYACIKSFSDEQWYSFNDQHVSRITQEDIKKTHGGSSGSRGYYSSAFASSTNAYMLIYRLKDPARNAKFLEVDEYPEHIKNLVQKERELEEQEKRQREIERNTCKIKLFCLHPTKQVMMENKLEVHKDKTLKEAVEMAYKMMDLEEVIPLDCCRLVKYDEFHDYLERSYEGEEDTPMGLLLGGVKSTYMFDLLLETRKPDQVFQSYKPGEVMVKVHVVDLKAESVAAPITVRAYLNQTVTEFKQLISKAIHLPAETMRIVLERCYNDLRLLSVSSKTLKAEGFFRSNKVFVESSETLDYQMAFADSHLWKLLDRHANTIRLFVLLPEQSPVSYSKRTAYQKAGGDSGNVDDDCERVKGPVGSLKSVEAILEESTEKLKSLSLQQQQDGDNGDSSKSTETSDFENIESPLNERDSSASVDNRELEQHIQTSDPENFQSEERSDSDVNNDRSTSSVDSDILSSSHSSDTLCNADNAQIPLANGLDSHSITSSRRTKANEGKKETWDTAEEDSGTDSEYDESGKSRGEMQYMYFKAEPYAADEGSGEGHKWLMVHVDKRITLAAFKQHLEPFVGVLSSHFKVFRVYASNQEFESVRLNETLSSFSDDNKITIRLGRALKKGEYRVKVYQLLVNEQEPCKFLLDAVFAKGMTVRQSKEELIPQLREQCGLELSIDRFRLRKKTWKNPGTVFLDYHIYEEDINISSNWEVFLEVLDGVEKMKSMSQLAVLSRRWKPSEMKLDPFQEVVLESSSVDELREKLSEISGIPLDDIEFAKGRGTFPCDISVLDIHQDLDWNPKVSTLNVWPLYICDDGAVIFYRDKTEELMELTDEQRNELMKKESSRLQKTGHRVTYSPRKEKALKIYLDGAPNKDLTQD
Method in brief: as §1

USP48 = target: T3, USP48 (UniProt Q86UV5)
T3 sequence (whole entry): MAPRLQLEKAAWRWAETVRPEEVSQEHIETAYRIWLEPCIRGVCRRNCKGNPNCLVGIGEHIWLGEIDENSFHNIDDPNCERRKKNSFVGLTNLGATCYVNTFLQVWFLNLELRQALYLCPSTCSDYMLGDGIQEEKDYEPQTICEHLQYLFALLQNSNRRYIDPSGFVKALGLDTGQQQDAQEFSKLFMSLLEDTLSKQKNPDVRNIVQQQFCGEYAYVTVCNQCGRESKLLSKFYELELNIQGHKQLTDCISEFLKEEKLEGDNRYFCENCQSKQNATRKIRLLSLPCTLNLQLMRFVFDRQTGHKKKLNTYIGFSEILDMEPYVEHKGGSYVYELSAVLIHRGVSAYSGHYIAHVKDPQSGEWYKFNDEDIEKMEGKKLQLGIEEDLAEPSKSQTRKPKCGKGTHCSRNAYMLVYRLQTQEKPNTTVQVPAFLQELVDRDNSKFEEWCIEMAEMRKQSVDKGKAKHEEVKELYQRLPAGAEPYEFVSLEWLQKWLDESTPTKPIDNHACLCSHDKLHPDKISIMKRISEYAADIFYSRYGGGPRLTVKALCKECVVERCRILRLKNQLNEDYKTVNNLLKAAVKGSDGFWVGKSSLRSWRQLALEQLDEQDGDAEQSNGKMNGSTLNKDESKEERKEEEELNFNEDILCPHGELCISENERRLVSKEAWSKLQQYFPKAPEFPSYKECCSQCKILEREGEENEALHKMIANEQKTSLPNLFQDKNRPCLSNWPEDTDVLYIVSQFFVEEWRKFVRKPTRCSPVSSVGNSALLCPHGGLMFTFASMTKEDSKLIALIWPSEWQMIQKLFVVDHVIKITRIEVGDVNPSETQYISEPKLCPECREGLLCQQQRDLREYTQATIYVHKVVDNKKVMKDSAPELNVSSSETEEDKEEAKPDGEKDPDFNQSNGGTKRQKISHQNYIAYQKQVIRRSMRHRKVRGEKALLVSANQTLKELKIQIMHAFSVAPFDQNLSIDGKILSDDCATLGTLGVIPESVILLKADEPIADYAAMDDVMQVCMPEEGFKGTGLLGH
Method in brief: as §1

USP5 = target: T4, USP5 (UniProt P45974)
T4 sequence (whole entry): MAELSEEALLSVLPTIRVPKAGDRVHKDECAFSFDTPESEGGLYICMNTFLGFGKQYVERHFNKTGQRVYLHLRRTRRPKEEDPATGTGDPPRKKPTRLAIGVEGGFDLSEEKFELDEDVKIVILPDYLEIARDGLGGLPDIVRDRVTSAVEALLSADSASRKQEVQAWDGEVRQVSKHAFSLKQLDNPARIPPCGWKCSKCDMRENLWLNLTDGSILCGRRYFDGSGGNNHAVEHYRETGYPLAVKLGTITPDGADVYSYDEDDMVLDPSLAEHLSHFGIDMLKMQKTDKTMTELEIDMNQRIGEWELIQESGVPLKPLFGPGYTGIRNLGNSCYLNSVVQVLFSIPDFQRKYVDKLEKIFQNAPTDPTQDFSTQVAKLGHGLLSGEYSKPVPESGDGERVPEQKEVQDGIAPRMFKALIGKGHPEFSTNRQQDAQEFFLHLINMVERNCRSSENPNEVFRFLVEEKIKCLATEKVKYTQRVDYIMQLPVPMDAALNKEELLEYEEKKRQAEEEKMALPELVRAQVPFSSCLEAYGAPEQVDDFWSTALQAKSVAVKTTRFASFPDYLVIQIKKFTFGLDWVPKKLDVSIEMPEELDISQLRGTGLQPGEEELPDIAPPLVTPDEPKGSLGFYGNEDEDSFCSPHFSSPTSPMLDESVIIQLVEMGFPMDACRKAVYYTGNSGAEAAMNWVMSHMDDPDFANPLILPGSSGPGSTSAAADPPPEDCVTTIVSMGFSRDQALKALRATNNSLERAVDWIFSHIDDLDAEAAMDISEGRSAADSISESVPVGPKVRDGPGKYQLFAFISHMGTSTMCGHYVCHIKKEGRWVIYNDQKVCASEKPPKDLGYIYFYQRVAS
Method in brief: as §1

USP54 = USP54 (UniProt Q70EL1)
Method in brief: as §1

USP7 = USP7 (UniProt Q93009)
Method in brief: as §1

USP8 = target: T5, USP8 (UniProt P40818)
T5 sequence (whole entry): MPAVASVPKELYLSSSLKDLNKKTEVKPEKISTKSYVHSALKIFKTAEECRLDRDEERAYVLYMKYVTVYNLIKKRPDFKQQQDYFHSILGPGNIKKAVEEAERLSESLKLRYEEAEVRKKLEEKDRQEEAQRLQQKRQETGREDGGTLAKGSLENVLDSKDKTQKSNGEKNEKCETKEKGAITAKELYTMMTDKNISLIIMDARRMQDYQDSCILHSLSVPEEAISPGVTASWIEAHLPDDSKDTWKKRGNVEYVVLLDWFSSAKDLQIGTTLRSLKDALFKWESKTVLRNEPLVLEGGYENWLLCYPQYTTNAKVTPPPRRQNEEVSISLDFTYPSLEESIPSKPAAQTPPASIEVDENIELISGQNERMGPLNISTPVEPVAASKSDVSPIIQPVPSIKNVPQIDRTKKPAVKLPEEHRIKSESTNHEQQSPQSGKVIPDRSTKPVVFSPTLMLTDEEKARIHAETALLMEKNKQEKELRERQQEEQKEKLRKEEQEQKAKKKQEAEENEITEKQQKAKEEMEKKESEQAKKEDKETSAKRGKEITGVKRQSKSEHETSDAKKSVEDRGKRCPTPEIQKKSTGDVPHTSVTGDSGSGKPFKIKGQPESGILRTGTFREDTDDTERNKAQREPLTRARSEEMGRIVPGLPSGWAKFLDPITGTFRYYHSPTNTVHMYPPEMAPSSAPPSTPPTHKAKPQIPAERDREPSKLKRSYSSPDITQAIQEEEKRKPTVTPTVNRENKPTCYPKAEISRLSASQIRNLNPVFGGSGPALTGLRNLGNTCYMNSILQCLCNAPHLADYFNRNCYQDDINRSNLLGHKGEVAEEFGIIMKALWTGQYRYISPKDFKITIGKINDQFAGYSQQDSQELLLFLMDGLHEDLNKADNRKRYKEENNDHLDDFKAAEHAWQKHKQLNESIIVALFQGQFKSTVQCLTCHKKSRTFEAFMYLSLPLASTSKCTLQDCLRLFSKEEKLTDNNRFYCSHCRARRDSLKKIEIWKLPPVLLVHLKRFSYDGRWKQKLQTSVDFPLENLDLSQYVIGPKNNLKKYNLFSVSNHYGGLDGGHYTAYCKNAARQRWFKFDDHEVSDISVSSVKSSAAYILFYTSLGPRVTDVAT
Method in brief: as §1

Measured: log2 ratio of Biotin-Ahx-Ub-VS probe labelling

USP7, sequence (Q93009 whole entry, looked up): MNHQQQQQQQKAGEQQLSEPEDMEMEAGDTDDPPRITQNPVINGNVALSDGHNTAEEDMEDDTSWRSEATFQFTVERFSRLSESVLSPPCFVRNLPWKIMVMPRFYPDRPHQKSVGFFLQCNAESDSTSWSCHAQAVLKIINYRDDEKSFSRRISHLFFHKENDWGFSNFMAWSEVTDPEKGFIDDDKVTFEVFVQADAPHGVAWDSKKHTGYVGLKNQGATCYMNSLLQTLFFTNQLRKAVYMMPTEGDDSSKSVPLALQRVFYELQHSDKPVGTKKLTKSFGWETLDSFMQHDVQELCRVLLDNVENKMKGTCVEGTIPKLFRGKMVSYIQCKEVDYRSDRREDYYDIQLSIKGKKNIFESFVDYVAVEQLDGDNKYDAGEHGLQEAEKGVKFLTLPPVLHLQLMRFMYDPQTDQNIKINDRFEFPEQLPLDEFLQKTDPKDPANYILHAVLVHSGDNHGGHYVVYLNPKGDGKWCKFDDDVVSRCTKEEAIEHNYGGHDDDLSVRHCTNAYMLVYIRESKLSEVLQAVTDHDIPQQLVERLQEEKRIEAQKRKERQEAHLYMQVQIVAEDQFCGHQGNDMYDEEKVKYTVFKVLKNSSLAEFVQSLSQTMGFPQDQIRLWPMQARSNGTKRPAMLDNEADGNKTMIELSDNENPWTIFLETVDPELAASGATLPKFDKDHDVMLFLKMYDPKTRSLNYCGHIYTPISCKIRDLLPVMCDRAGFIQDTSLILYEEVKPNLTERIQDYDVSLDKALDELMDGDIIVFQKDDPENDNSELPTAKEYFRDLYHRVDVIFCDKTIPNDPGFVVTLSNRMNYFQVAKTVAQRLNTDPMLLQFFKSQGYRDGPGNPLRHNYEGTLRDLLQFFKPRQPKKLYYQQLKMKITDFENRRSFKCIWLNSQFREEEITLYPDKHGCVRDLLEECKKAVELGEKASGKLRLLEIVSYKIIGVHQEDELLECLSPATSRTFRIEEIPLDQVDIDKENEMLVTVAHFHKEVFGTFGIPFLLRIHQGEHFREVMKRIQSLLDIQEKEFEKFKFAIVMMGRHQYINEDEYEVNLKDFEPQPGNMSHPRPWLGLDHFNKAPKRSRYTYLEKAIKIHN
USP46, sequence (P62068 whole entry): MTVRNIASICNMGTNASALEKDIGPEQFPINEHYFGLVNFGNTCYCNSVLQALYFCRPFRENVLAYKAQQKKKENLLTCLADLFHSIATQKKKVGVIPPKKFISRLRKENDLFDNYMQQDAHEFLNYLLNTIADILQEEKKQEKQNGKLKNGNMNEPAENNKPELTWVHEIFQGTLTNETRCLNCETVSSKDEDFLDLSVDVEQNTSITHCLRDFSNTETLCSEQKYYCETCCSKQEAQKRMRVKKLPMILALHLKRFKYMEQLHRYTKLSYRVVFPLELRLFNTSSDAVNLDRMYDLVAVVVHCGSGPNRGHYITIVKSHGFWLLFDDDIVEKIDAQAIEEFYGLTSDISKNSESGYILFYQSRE
USP54, sequence (Q70EL1 whole entry): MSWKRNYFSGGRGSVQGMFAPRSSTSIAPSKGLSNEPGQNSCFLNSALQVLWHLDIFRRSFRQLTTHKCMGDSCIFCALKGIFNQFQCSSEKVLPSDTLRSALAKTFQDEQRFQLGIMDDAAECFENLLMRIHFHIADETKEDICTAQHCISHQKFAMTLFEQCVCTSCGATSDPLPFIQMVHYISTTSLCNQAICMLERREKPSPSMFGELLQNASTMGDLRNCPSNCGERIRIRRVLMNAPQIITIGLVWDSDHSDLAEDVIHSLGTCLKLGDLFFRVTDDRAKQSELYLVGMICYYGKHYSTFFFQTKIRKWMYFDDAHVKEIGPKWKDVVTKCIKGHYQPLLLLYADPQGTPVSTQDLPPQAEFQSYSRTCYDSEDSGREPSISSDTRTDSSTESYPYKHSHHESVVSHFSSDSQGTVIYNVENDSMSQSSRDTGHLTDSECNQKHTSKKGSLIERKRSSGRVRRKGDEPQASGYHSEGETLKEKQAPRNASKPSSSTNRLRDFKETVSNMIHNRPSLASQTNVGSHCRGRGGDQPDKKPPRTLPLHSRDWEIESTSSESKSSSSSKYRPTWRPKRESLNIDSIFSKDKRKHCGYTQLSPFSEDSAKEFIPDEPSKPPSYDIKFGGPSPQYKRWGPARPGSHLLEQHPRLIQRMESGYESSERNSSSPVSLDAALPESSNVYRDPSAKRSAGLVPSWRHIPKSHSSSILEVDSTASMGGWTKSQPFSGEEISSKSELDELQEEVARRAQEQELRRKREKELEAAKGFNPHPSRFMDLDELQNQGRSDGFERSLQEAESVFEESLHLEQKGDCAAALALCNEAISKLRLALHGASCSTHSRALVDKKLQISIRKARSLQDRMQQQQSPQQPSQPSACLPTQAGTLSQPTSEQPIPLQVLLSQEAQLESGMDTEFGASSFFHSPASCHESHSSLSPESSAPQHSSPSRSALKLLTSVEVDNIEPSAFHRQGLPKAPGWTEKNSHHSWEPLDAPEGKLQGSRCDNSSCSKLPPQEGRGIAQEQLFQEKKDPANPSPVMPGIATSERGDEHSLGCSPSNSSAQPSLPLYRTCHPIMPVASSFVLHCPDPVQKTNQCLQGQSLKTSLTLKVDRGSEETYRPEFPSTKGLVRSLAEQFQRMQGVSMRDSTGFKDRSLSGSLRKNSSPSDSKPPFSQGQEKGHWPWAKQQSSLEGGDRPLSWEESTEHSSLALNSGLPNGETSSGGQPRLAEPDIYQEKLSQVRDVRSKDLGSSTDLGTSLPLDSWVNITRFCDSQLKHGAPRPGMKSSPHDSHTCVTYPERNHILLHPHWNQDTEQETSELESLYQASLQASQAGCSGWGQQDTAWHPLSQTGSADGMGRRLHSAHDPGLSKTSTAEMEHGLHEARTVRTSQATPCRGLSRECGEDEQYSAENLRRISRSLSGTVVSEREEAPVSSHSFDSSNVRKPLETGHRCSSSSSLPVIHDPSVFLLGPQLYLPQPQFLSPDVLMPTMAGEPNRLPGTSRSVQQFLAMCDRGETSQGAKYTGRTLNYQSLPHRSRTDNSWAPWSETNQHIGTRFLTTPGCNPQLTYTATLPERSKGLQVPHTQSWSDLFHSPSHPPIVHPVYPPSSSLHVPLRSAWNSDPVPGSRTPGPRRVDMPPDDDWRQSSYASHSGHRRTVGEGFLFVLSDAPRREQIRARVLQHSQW

O=C(CCl)N1CCc2ccccc2C(O)C1 (stereo not drawn)
inactive: USP42 0.325 | USP46 -0.184 | USP47 0.0442 | USP48 -0.682 | USP5 -0.103 | USP54 0.265 | USP7 -0.687 | USP8 -0.372
